Assay results taken from PubChem BioAssay AID463173 (ICCB-Longwood Screening Facility, Harvard Medical School, 2010).
The whole screen tested about 52,000 compounds, of which about 4,300 (8.3%) were called active. Rule as the data show it: active = survival mostly below about 52% (no sharp cut-off); inactive = mostly above about 56%. The entries come from a sample that favours actives as a whole.

system: DeltatarO mutant; assay: S. aureus survival, RN4220 and DeltatarO strains – OD600, teichoic acid synthesis inhibitors, primary screen (AID 463173); conditions: S. aureus RN4220 wild type/DeltatarO growth, OD600, 18 h, active compounds read low, screened at 18.75 µg/mL (by protocol)

Structure (SMILES)	survival
Cc1ccc(N(C)C(=O)C2CCN(S(=O)(=O)c3cn(C)cn3)CC2)cc1	37% (active)
CC(C)(C)c1ccc(OCCSc2nc(-c3cccs3)nc3cc(=O)[nH]n23)cc1	78% (inactive)
CCC(C)n1c(=O)c2sccc2n2c(CCCC(=O)N3CCN(c4ccccc4)CC3)nnc12 (stereo unspecified)	89% (inactive)
COc1cccc(N2CCN(S(=O)(=O)c3ccc(-c4ccno4)cc3OC)CC2)c1	64% (inactive)
CCOC(=O)CCN(c1ccccc1)S(=O)(=O)c1ccc2[nH]c(=O)ccc2c1	95% (inactive)
CCC1(CC)Cc2ccccc2-c2nc(NCCCO)[nH]c(=O)c21	82% (inactive)
Cn1cc(S(=O)(=O)N2CCCC2)cc1C(=O)N1CCN(c2cccc(Cl)c2)CC1	73% (inactive)
CCOc1ccc(C2C(C(=O)Nc3ccc(C)cc3C)=C(C)Nc3c(C(=O)Nc4ccc(C)cc4)cnn32)cc1OC (stereo unspecified)	94% (inactive)
CCOC(=O)c1cc(S(=O)(=O)N2CCN(c3ccccc3OC)CC2)[nH]n1	122% (inactive)
COC(=O)c1c(-c2cccs2)csc1NC(=O)c1ccc(C(C)C)cc1	73% (inactive)
COc1ccc(CN(C(=O)c2ccco2)c2ccccc2)cc1	96% (inactive)
N#Cc1c[nH]n2c(=O)cc(Cc3ccccc3)nc12	68% (inactive)
COc1ccc(Nc2ncnc3c2nc2n3CCCC2)cc1Cl	80% (inactive)
CC(C)c1ccc(Nc2ncnc3onc(-c4ccc(F)cc4)c23)cc1	80% (inactive)
COc1ccc(NC(=O)CCCSc2nc(-c3ccco3)cc(C(F)(F)F)n2)cc1OC	45% (inactive)
Cc1ccc(CCNC(=O)C2CCCN(Cc3nc(-c4cccc(Cl)c4)oc3C)C2)cc1 (stereo unspecified)	25% (active)
CCCN(CCC)C(=O)CSc1c2c(nc3ccc(Cl)cc13)CCCC2	38% (active)
O=C(CSc1ncn(-c2ccccc2)n1)NC1CCCCC1	61% (inactive)
Cc1ccc(-n2ncc3c(N(CC(C)C)CC(C)C)ncnc32)c(C)c1	78% (inactive)
CCc1cccc(C)c1NC(=O)Cn1cc2c(n1)CCCCC2	90% (inactive)
CS(=O)(=O)N1CCc2cc(C(=O)N3CCN(c4cccc(Cl)c4)CC3)ccc21	49% (inactive)
CCN1CCN(Cc2c(O)ccc3oc(C)c(C(=O)Nc4ccc(C)cc4C)c23)CC1	92% (inactive)
O=S(=O)(Nc1ccc(-c2nc3ccccc3o2)cc1)c1ccccc1	24% (active)

Structure (SMILES)	survival
COc1cccc(NC(=O)Cn2nnc(C(=O)NCCc3ccccc3)c2N)c1	144% (inactive)
O=C(COc1ccccc1)N(Cc1cccnc1)c1nc2c(F)cc(F)cc2s1	84% (inactive)
Cc1nn2c(=O)cc(COC(=O)c3ccc(NC(=O)c4cccc(Br)c4)cc3)nc2s1	97% (inactive)
CC(C)c1ccc(C(=O)Nc2cccc3cccnc23)cc1	-1% (active)
CCC(CC)c1nn2c(=O)cc(COc3ccc(NC(=O)c4ccccc4C)cc3)nc2s1	81% (inactive)
O=C(O)C1CCCCC1C(=O)Nc1cccc(C(=O)N2CCCCC2)c1 (stereo unspecified)	101% (inactive)
CCCN(CCC)C(=O)Cn1c(=O)n(-c2cccc(C)c2)c(=O)c2c1c1cc(OC)ccc1n2C	64% (inactive)
Cc1ccc(NC(=O)/C(C#N)=C/c2ccccc2Cl)cc1C	34% (active)
Cc1ccc(/C=C/C(=O)N2CCC(c3nc4ccccc4o3)CC2)cc1	87% (inactive)
CCCCNc1nc(Oc2ccc(OCC)nn2)nc(N2CCOCC2)n1	77% (inactive)
COc1ccc(N2CCN(c3ncnc4c3nc3n4CCCCC3)CC2)cc1	100% (inactive)
c1ccc(CCn2nnnc2CN2CCCc3ccccc32)cc1	93% (inactive)
Cc1cc(F)ccc1-n1nnc(C(N)=O)c1C	76% (inactive)
COc1ccc(OC)c(NC(=O)c2nnn(CC(=O)Nc3ccc(C(C)C)cc3)c2N)c1	63% (inactive)
CN(C)CCNC(=O)C(=O)NCC(c1cccnc1)N1CCN(c2ccccc2)CC1 (stereo unspecified)	54% (active)
COc1ccc(N2CC(NC(=O)CCCc3ccccc3)CC2=O)cc1 (stereo unspecified)	32% (active)
Cc1ccc(C(=O)Nc2c(C)nc3ccccn3c2=O)cc1C	69% (inactive)
Cc1cccc(NC(=O)c2cccc(N3CCCS3(=O)=O)c2)c1	78% (inactive)
CN1C(=O)/C(=C/C=C2/Sc3ccccc3N2CCO)SC1=S	108% (inactive)
COc1ccc(NCc2cccn2-c2nnc(N3CCCCCC3)s2)cc1	71% (inactive)
CCOc1ccc(CNC(=O)c2ccc3c(c2)sc2nc(-c4ccc(OC)cc4)cn23)cc1	84% (inactive)
CCOc1cc(C(=O)Nc2ccncc2)cc(OCC)c1OCC	94% (inactive)
COc1ccc(C2CC(=O)Nc3cc4c(cc32)OCO4)c(OC)c1 (stereo unspecified)	80% (inactive)

Structure (SMILES)	survival
CCCCN(CC)C(=O)CSc1c2c(nc3ccc(Cl)cc13)CCCC2	-2% (active)
O=S(=O)(Nc1cccc(-c2ccc(N3CCOCC3)nn2)c1)c1ccccc1C(F)(F)F	89% (inactive)
CCCCC(=O)N1c2ccccc2C(C)(c2ccccc2)CC1(C)C (stereo unspecified)	-3% (active)
CCCCn1c(SCC(=O)NCCCOC)nc2c(sc3ccccc32)c1=O	128% (inactive)
COc1ccccc1NC(=O)C1=C(C)Nc2nc(SC)nn2C1c1ccccc1Cl (stereo unspecified)	87% (inactive)
Cc1ccc(-n2nc(C)c3c(C(=O)NCc4ccc(F)cc4)cc(C)nc32)cc1	83% (inactive)
CCOC(=O)c1cc(-c2ccccc2)nn1Cc1ccccc1	-12% (active)
Cc1ccc(CSc2ncc(Cl)c(C(=O)Nc3nnc(C)s3)n2)cc1	32% (active)
CCn1c(CN2CCCCC2)nc2cc(NC(=O)COc3cc(C)ccc3C(C)C)ccc21	73% (inactive)
O=C1c2[nH]nc(-c3ccc(F)cc3)c2C(c2ccccc2F)N1c1ccccc1 (stereo unspecified)	10% (active)
Cc1cc(C)nc(Nc2ccc(O)cc2)n1	91% (inactive)
Cc1noc(Cn2c(=O)c3cc4c(cc3n(CC(=O)Nc3cccc(Cl)c3)c2=O)OCO4)n1	122% (inactive)
O=C(CC1CCCCC1)N1CCN(c2ccccc2)CC1	82% (inactive)
NC(=O)C1CCN(C(=O)c2cc(-c3ccccc3)on2)CC1	98% (inactive)
CCOc1ccccc1N(C)C(=O)c1sc2nc3n(c(=O)c2c1C)CCCC3	64% (inactive)
COc1ccc(C(CC(=O)Nc2cc(Cl)c(OC)cc2OC)N2Cc3ccccc3C2=O)cc1 (stereo unspecified)	0% (active)
CCn1c(=O)cc(OCC(=O)NCc2ccc(F)cc2Cl)c2ccccc21	105% (inactive)
Cc1ccc(-c2nc(CNC(=O)Nc3ccccc3)c(C)o2)cc1	71% (inactive)
CCc1ccc(NC(=O)CN2C(=O)C(c3ccc(F)cc3)=NC2(C)C)cc1	81% (inactive)
Cc1ccc(Cl)cc1NC(=O)Cn1c(=O)n(C(C)C)c(=O)c2oc3ccccc3c21	51% (inactive)
COC(=O)c1c(NC(=O)Cc2coc3ccc(C)cc23)sc2c1CCC2	59% (inactive)
Cc1ccc(NC2(c3ccccc3)C(=O)c3ccccc3C2=O)cc1F	58% (active)
COc1cccc2cc(-c3nc(-c4ccc(Cl)cc4)cs3)c(=O)oc12	83% (inactive)

Structure (SMILES)	survival
CCOc1ccc(CC(=O)Nc2c(C(=O)c3ccc(C)cc3)oc3ccccc23)cc1OCC	52% (inactive)
COc1ccc(-c2nc3cc(C(C)C)ccc3o2)cc1NC(=O)c1ccccc1[N+](=O)[O-]	50% (inactive)
Cc1ccc(NS(=O)(=O)c2c(C)nc3sccn3c2=O)c(Cl)c1	132% (inactive)
CN1C(=O)c2ccccc2Sc2ccc(NC(=O)NCc3ccccc3Br)cc21	51% (inactive)
CC(NC(=O)c1cc(-c2ccc(Cl)cc2)on1)c1ccccc1 (stereo unspecified)	142% (inactive)
CCCCCN1C(C(=O)c2ccccc2)=C(NC(C)=O)c2ccccc2S1(=O)=O	58% (inactive)
Cc1ccc2nc(-c3cccc(NC(=O)c4ccc(Br)o4)c3)oc2c1	15% (active)
COC(=O)C1(C)NC(c2ccc(OC)cc2)C2C(=O)N(c3ccccc3)C(=O)C21 (stereo unspecified)	80% (inactive)
CCOC(=O)c1cc(S(=O)(=O)Nc2ccccc2OCC)[nH]n1	72% (inactive)
Cc1ccc(CNC(=O)c2ccc3c(O)c(S(=O)(=O)c4ccc(Cl)cc4)c(=O)[nH]c3c2)cc1	84% (inactive)
COc1cc(Cl)c(C)cc1NC(=O)c1cn(CC(C)C)c(=O)c2cc(OC)c(OC)cc12	42% (active)
COC(=O)c1cc(OC)c(OC)cc1NC(=O)c1ccc2c(c1)CCN2S(=O)(=O)c1ccccc1	66% (inactive)
Cc1ccc(/C=C/c2onc(C)c2S(=O)(=O)N2CCC(C(=O)NCc3ccc(OC(C)C)cc3)CC2)cc1	69% (inactive)
CCOC(=O)c1c(NC(=O)COc2cc(C)ccc2C(C)C)sc(C)c1C	63% (inactive)
COc1cccc(Cc2nc3ccccc3nc2SCC(=O)NCCc2ccccc2)c1	87% (inactive)
Cc1oc(-c2ccccc2F)nc1CSc1nnc(C)n2c1cc1occc12	74% (inactive)
CCC1CN(C(=O)NCc2ccccc2)c2cc(C)ccc2O1 (stereo unspecified)	51% (inactive)
CCC(Cc1ccccc1)NC(=O)c1csc2c1CCCCC2 (stereo unspecified)	125% (inactive)
CCc1cccc(NC(=O)Cn2c(C(=O)OC)cc3occc32)c1	92% (inactive)
CCCN1C(=O)CN(C2CCCCCC2)C(=O)C1c1ccc(OCC)c(OC)c1 (stereo unspecified)	109% (inactive)
Cc1cc(C)c(NC(=O)CCN2C(=O)c3ccccc3Sc3ncccc32)c(C)c1	106% (inactive)
CCOC(=O)C1CCCN(C(=O)c2ccc(OCC)cc2)C1 (stereo unspecified)	77% (inactive)
